Results from PubChem BioAssay (Tox21).
Inconclusive results are not listed. The source made the active and inactive calls. Unless noted, calls come from the whole dose curve; as a rule, active = well fitted curve in the direction sought with a large enough effect in the repeat runs; inconclusive = weak or mixed curves; inactive = no such curve, though single readings can be large; an effect the other way counts as inactive or inconclusive.

Legend:
[1] = biological target: Estrogen receptor beta (Homo sapiens) (UniProt Q92731); test: qHTS assay to identify small molecule agonists of the estrogen receptor beta (ER-beta) signaling pathway (AID 1259377; active = well fitted activation curve with a large enough effect in the signal ratio in the repeat runs, not every such curve was filed as active; the % refers to the signal ratio)
Outline: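 ER-beta-UAS-bla HEK293T cells in medium with 2% charcoal-stripped FBS were exposed to compounds for 16 h at 37C. Beta-lactamase reporter activity was read as fluorescence after 2 h with LiveBLAzer B/G FRET substrate at room temperature.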

[2] = biological target: Estrogen receptor beta (Homo sapiens) (UniProt Q92731); test: qHTS assay to identify small molecule antagonists of the estrogen receptor beta (ER-beta) signaling pathway (AID 1259378; active = well fitted inhibition curve with a large enough effect in the signal ratio in the repeat runs, not every such curve was filed as active; the % refers to the signal ratio)
Outline: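 ER-beta-UAS-bla HEK293T cells in 2% charcoal-stripped FBS medium treated with compound plus 1nM final 17-beta-estradiol for 16 hr at 37C. Beta-lactamase reporter read by FRET substrate fluorescence after 2 hours at room temperature.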

[3] = qHTS assay to identify small molecule agonists of the androgen receptor (AR) signaling pathway in the presence of an antagonist - cell viability counter screen (AID 1259379);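 note: MDA-kb2 human breast cancer cells carrying an MMTV luciferase reporter; series mostly up to about 92 µM; nearly all actives have a fitted effect of over 25% in size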
Outline: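 Viability counter screen: CellTiter-Fluor fluorescence, measured in the same wells as the luciferase read-out. MDA-kb2 cells, 3,000/well, with nilutamide at 3.0uM final and compounds at 15 concentrations, 16 hr at 37C, 0% CO2.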

[4] = qHTS assay to identify small molecule antagonists of the estrogen receptor beta (ER-beta) signaling pathway - cell viability counter screen (AID 1259382); note: series mostly up to about 92 µM; nearly all actives have a fitted effect of over 55% in size
Outline: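 Luminescent ATP read-out (CellTiter-Glo, 30 min, RT) taken in the same wells as the bla reporter assay. HEK293T ER-beta-UAS-bla cells in 2% charcoal-stripped FBS were exposed to compounds with 1nM E2 for 16 hr at 37C.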

[5] = qHTS assay to identify small molecule agonists or antagonists of the thyroid stimulating hormone receptor (TSHR) signaling pathway - wild type cell line counter screen (AID 1259384; calls by dose curve)
Outline: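 Wild-type Hek293 cells, 800/well, 18 h at 37C, then compound with Ro20-1724 for 30 min RT. cAMP by HTRF (cAMP-d2/anti-cAMP cryptate), 1 h RT, fluorescence read. 15 concentrations, triplicates.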

[6] = biological target: Thyrotropin receptor (Homo sapiens) (UniProt P16473); test: qHTS assay to identify small molecule antagonists of the thyroid stimulating hormone receptor (TSHR) signaling pathway (AID 1259385; calls by dose curve; note: nearly all actives have a fitted effect of over 20% in size)
Outline: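 TSHR-HEK293 cells (800/well) plated 18 h, then compounds with Ro20-1724 and TSH at 1.5 ng/mL final, 30 min at room temperature. cAMP quantified by HTRF (cAMP-d2/anti-cAMP-cryptate, 1 h); 15 concentrations in triplicate.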

[7] = qHTS assay to identify small molecule agonists of the estrogen receptor alpha (ER-alpha) signaling pathway in the presence of an antagonist - cell viability counter screen (AID 1259386);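 note: series mostly up to about 92 µM; cells exposed to compounds for 22 h at 37 °C before the viability read; nearly all actives have a fitted effect of over 30% in size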
Outline: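 Read-out: CellTiter-Fluor fluorescence after 1hr reagent incubation, measured in the same wells as the luciferase readout. VM7Luc4E2 cells were exposed to 15 compound concentrations with 10.0nM ICI-182,780 for 22hr at 37C.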

[8] = biological target: Progesterone receptor (Homo sapiens) (UniProt P06401); test: qHTS assay to identify small molecule agonists of the progesterone receptor (PR) signaling pathway (AID 1346784; calls by dose curve; note: nearly all actives have a fitted effect of over 30% in size)
Outline: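 PR-UAS-bla HEK 293T cells (beta-lactamase reporter under UAS) in 2% charcoal-stripped FBS, dosed with 23 nL compound after 6 hr, incubated 16hr at 37C. LiveBLAzer B/G FRET substrate added, fluorescence read after 2 hours.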

[9] = qHTS assay to identify small molecule antagonists of the progesterone receptor (PR) signaling pathway - cell viability counter screen (AID 1346798); note: series mostly up to about 92 µM; nearly all actives have a fitted effect of over 50% in size
Outline: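 PR-UAS-bla HEK293T cells, 3,000/well in 2% charcoal-stripped FBS medium, dosed with compounds plus R5020 agonist and incubated 16 h at 37C. Viability then measured in the same wells by CellTiter-Glo luminescence after 30 min at RT.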

[10] = qHTS assay to identify small molecule agonists of the progesterone receptor (PR) signaling pathway - cell viability counter screen (AID 1346799; calls by dose curve; note: nearly all actives have a fitted effect of over 45% in size)
Outline: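 Counter screen in the PR-UAS-bla HEK293T wells (2% charcoal-stripped FBS, 16 h compound exposure at 37 C) after the bla read. CellTiter-Glo added, 30 min at room temperature, luminescence read as cell viability.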

[11] = qHTS assay to identify small molecule antagonists of the TGF-beta/Smad signaling pathway - cell viability counter screen (AID 1346824); note: nearly all actives have a fitted effect of over 50% in size
Outline: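 SBE-bla HEK 293T cells, incubated overnight, then compound plus 0.25 ng/mL TGF-beta1 (stock added) for 5 hr at 37 C. Viability was read in the same wells by CellTiter-Glo luminescence after 30 min at room temperature.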

[12] = qHTS assay to identify small molecule agonists of the TGF-beta/Smad signaling pathway - cell viability counter screen (AID 1346829); note: top concentration of the series differs between compounds; nearly all actives have a fitted effect of over 45% in size
Outline: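 Same-well cytotoxicity: CellTiter-Glo added after the 2 hr room-temperature beta-lactamase substrate step, luminescence measured 30 min later; cells had 5 hr of compound at 37 C.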

[13] = qHTS assay to identify small molecule agonists of the TGF-beta/Smad signaling pathway (AID 1346859; active = well fitted activation curve with a large enough effect in the signal ratio in the repeat runs, not every such curve was filed as active; the % refers to the signal ratio; note: series mostly up to about 77 µM)
Outline: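 SBE-bla HEK293T cells plated overnight, then compound exposure for 5 h at 37 C. Beta-lactamase reporter read with LiveBLAzer B/G FRET substrate after 2 h at room temperature, fluorescence at 405 nm excitation, 460/530 nm emission.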

[14] = biological target: Thyrotropin-releasing hormone receptor (Homo sapiens) (UniProt P34981); test: qHTS assay to identify small molecule antagonists of the thyrotropin-releasing hormone receptor (TRHR) signaling pathway (AID 1346877; active = well fitted inhibition curve with a large enough effect in the repeat runs, not every such curve was filed as active; note: series mostly up to about 51 µM)
Outline: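 HEK293/TRHR cells, 18 h, 37 °C; Ca2+ dye 2 h; cpd 5 min RT; TRH 1 nM final; fluorescence read 3 min, 1 s intervals; 15 concs, triplicate.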

[15] = biological target: Thyrotropin-releasing hormone receptor (Homo sapiens) (UniProt P34981); test: qHTS assay to identify small molecule agonists of the thyrotropin-releasing hormone receptor (TRHR) signaling pathway (AID 1346891; calls by dose curve; note: series mostly up to about 58 µM)
Outline: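 HEK293 cells expressing TRHR plated 18 h at 37 C/5% CO2, calcium dye-loaded 2 h at 37 C, then compound added (agonist mode); kinetic calcium fluorescence read 3 min at 1 s intervals; 15 concentrations in triplicate.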

[16] = Human pregnane X receptor (PXR) small molecule agonists, qHTS cell viability counter screen (AID 1346977); note: nearly all actives have a fitted effect of over 50% in size
Outline: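 PXR-Luc HepG2 cells (2,000/well, 5% charcoal-stripped FBS) preincubated 5 hr, then exposed to compounds 24 hr at 37 C. Viability read in the same wells by CellTiter-Fluor fluorescence, reagent added at 23 hr, 1 hr incubation.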

[17] = qHTS assay to identify small molecule agonists of the estrogen receptor beta (ER-beta) signaling pathway - cell viability counter screen (AID 1259380); note: nearly all actives have a fitted effect of over 30% in size
Outline: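 Luminescence read-out (CellTiter-Glo, 30 min, room temp) taken in the same wells as the beta-lactamase reporter assay; ER-beta-UAS-bla HEK293T cells exposed to DMSO-dissolved compounds for 16 hr at 37C in 2% charcoal-stripped FBS medium.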

[18] = biological target: Estrogen receptor (Homo sapiens) (UniProt P03372); test: qHTS assay to identify small molecule agonists of the estrogen receptor alpha (ER-alpha) signaling pathway in the presence of an antagonist (AID 1259383; calls by dose curve; note: top concentration of the series differs between compounds; nearly all actives have a fitted effect of over 15% in size)
Outline: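 Luciferase luminescence (ONE-Glo, 30min at room temperature) measured in VM7Luc4E2 cells after 22hr compound exposure at 15 concentrations, with 10.0nM ICI-182,780 final present; cells express endogenous ER-alpha and carry four EREs upstream of luciferase.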

[19] = biological target: Progesterone receptor (Homo sapiens) (UniProt P06401); test: qHTS assay to identify small molecule antagonists of the progesterone receptor (PR) signaling pathway (AID 1346795; active = well fitted inhibition curve with a large enough effect in the signal ratio in the repeat runs, not every such curve was filed as active; the % refers to the signal ratio)
Outline: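 PR-UAS-bla HEK293T cells with beta-lactamase reporter under UAS control, in 2% charcoal-stripped FBS, treated with compounds plus 1 nM promegestone (R5020, final) for 16 hr at 37C. Read-out: FRET beta-lactamase substrate fluorescence after 2 hr at room temperature.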

[20] = biological target: Androgen receptor (Homo sapiens) (UniProt P10275); test: qHTS assay to identify small molecule agonists of the androgen receptor (AR) signaling pathway in the presence of an antagonist (AID 1259381; calls by dose curve; note: nearly all actives have a fitted effect of over 15% in size)
Outline: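 Luciferase read-out (ONE-Glo, 30min room temperature) in MDA-kb2 MMTV-reporter cells; agonist mode run in presence of AR antagonist nilutamide, 3.0uM final. Compounds tested as 15-point series, 16hr exposure at 37C, 0% CO2.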
% is set by controls: 0 for no effect and ±100 for the full control effect.

Thyrotropin receptor (Homo sapiens), sequence (P16473 whole entry, looked up): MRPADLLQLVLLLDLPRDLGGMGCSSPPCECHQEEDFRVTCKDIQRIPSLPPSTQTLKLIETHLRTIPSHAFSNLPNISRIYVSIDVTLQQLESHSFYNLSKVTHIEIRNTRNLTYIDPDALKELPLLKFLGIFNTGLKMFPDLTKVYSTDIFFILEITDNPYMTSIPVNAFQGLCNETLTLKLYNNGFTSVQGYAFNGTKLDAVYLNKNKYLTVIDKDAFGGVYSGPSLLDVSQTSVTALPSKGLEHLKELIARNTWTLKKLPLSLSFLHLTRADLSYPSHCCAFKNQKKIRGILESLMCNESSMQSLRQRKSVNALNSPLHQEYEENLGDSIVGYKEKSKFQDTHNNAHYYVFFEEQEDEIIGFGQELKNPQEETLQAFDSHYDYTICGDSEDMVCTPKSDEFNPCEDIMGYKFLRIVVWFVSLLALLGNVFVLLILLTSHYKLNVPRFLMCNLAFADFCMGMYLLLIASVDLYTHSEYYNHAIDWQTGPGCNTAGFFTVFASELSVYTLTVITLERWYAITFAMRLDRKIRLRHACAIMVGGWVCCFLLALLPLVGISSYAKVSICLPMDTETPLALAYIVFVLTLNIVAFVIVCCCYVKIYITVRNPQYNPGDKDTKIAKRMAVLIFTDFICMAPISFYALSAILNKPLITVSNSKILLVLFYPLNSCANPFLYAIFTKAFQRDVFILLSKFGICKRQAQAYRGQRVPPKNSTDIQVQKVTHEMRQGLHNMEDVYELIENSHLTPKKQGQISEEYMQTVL
Estrogen receptor beta (Homo sapiens), sequence (Q92731 whole entry, looked up): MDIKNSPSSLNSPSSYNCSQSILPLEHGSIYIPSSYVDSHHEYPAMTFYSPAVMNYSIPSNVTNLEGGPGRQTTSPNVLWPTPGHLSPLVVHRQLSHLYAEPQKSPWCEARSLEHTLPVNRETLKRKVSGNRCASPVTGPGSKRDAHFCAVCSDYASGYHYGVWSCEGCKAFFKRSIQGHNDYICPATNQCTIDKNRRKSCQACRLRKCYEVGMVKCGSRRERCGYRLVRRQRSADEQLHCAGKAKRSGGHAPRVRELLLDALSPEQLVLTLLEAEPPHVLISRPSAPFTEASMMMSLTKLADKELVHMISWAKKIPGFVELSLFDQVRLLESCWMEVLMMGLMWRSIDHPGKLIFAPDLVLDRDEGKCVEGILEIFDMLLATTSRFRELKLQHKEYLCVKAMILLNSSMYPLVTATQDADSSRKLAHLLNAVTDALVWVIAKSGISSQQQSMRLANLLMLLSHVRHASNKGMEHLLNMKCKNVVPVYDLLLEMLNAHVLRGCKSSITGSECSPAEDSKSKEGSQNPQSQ
Thyrotropin-releasing hormone receptor (Homo sapiens), sequence (P34981 whole entry, looked up): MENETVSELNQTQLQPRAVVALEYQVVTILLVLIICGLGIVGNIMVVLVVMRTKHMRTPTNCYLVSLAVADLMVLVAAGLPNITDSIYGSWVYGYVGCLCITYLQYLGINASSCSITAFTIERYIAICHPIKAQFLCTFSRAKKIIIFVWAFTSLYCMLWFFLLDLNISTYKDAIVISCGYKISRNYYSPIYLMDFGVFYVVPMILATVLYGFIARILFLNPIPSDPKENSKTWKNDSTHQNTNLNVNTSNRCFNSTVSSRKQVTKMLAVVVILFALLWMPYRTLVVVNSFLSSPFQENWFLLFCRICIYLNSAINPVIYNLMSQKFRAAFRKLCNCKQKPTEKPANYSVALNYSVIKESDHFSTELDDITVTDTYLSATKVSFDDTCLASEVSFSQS
Estrogen receptor (Homo sapiens), sequence (P03372 whole entry, looked up): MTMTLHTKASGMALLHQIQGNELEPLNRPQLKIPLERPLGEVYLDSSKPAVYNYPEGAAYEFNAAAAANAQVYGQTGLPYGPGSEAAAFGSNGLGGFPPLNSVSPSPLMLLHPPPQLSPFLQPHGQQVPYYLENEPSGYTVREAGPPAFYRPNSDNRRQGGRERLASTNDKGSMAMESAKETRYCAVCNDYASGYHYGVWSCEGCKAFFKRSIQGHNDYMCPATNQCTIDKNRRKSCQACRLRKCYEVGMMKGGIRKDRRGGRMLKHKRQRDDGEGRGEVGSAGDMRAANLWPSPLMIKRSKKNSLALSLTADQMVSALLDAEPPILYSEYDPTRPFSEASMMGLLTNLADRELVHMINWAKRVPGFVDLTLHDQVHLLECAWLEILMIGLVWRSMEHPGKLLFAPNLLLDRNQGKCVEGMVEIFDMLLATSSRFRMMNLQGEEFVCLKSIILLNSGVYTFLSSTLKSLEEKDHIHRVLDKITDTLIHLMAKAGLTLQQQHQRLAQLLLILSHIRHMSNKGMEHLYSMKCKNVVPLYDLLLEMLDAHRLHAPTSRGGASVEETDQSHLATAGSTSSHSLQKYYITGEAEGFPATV
Progesterone receptor (Homo sapiens), sequence (P06401 whole entry, looked up): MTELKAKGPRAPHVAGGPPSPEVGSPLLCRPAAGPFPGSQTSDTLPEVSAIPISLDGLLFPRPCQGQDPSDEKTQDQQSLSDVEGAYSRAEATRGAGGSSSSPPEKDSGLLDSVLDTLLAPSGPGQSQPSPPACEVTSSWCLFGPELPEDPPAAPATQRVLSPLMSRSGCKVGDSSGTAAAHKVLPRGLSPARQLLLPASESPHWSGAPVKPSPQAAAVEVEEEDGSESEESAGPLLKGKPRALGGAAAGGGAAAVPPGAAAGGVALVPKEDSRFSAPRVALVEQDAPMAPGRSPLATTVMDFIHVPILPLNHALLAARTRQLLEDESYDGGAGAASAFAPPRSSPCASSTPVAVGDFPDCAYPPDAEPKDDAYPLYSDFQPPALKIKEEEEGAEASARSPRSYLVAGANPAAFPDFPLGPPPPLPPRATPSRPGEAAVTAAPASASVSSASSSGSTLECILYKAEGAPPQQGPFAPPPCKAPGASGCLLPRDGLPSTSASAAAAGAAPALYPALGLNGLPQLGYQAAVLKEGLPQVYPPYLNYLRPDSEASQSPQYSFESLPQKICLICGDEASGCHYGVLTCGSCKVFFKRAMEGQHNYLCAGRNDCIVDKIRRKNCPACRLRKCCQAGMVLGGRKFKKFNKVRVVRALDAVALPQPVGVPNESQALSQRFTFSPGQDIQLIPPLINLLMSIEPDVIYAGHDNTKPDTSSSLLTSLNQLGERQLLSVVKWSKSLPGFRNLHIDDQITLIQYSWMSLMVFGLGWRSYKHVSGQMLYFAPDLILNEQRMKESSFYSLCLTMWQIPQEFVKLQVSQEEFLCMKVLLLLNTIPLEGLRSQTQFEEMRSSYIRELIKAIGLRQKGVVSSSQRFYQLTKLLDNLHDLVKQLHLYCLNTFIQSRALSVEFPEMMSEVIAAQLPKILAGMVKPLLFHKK
Androgen receptor (Homo sapiens), sequence (P10275 whole entry, looked up): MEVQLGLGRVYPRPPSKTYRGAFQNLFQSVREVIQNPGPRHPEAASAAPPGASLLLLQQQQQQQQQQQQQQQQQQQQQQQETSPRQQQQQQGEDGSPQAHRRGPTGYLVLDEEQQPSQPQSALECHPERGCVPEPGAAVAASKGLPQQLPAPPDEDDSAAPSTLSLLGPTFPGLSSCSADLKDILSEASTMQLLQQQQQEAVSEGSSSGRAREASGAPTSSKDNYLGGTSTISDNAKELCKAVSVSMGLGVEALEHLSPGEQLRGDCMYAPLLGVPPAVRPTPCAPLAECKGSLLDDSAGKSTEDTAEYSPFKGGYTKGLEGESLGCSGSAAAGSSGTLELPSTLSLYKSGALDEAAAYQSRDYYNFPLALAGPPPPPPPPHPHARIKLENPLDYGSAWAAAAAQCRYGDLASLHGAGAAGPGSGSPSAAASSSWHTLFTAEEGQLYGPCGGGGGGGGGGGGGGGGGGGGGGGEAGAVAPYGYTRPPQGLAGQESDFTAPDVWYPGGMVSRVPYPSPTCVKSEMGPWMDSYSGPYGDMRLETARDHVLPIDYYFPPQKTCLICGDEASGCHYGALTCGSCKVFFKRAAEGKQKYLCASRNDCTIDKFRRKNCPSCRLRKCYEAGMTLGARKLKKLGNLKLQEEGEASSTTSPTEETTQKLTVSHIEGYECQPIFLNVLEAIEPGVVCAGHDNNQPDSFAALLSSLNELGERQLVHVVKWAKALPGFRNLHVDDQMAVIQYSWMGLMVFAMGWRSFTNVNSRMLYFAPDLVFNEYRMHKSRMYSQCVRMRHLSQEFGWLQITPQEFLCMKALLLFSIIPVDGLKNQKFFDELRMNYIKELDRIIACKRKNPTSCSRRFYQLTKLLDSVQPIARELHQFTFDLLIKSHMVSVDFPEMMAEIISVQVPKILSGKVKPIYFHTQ

N[C@H](C(=O)O)[C@@H](O)c1ccc(O)c(O)c1
inactive: Potency [1] | Potency [2] | Potency [3] | outcome [4] | outcome [5] | outcome [6] | Potency [7] | Potency [8] | Potency [9] | Potency [10] | outcome [11] | outcome [12] | outcome [13] | outcome [14] | Potency [15] | Potency [16]

CCOC(=O)c1ccccc1
inactive: Potency [1] | Potency [3] | Potency [17] | outcome [4] | outcome [18] | Potency [7] | Potency [8] | Potency [19] | Potency [9] | Potency [10] | outcome [11] | outcome [12] | outcome [13] | outcome [14] | Potency [15] | Potency [16]

CCC(C)(CCCC(C)C)OC(C)=O (stereo not drawn)
inactive: Potency [1] | Potency [2] | Potency [3] | outcome [4] | outcome [5] | outcome [6] | Potency [7] | Potency [8] | Potency [19] | Potency [9] | Potency [10] | outcome [11] | outcome [13]

CCCCCCCCCCOc1cc2c(=O)c(C(=O)OCC)c[nH]c2cc1OCC
inactive: activation [1] -0.652% [at 8.39 µM] | activity change, negative = cytotoxicity [3] 0.727% [at 8.39 µM] | activity change, negative = cytotoxicity [17] 7.19% [at 8.39 µM] | activity change, negative = cytotoxicity [4] 5.47% [at 8.39 µM] | activation [18] 0.417% [at 8.39 µM] | cAMP activity change [5] -4.45% [at 8.39 µM] | activity change, negative = inhibition [6] 0.172% [at 8.39 µM] | activity change, negative = cytotoxicity [7] -3.47% [at 8.39 µM] | activity change, negative = cytotoxicity [9] 1.18% [at 8.39 µM] | activity change, negative = cytotoxicity [10] -5.75% [at 8.39 µM] | viability change, negative = cytotoxic [11] 0.981% [at 6.97 µM] | activity change, negative = cytotoxicity [12] 0.83% [at 6.97 µM] | activation [13] 0.379% [at 6.97 µM] | activity, negative = inhibition [14] 0.403% [at 4.65 µM] | activation [15] 0.481% [at 5.23 µM] | activity change, negative = cytotoxicity [16] -1.67% [at 8.39 µM]

Cc1ccc(-c2ccccc2C#N)cc1
inactive: Potency [1] | Potency [3] | Potency [17] | Potency [20] | outcome [4] | outcome [18] | outcome [5] | outcome [6] | Potency [8] | Potency [19] | Potency [9] | outcome [11] | outcome [13] | outcome [14] | Potency [15] | Potency [16]

CC1(C)[C@@H]2CC[C@@]1(C)[C@H](O)C2
inactive: Potency [1] | Potency [2] | Potency [3] | outcome [4] | outcome [5] | outcome [6] | Potency [8] | Potency [19] | Potency [9] | Potency [10] | outcome [11] | outcome [12] | outcome [13] | outcome [14] | Potency [15] | Potency [16]

CC(COc1ccccc1)NN (stereo not drawn)
inactive: Potency [1] | Potency [3] | Potency [17] | outcome [4] | outcome [18] | outcome [5] | outcome [6] | Potency [7] | Potency [8] | Potency [19] | Potency [9] | Potency [10] | outcome [11] | outcome [12] | outcome [13] | Potency [16]

CN(C)CCCN(C)CCCN(C)C
inactive: Potency [1] | Potency [3] | Potency [17] | outcome [4] | outcome [18] | outcome [6] | Potency [7] | Potency [8] | Potency [10] | outcome [11] | outcome [12] | outcome [13] | outcome [14] | Potency [15] | Potency [16]

O=C(O)c1cn(C2CC2)c2cc(N3CCNCC3)c(F)cc2c1=O
inactive: Potency [1] | Potency [3] | Potency [17] | outcome [4] | outcome [18] | outcome [5] | outcome [6] | Potency [7] | Potency [8] | Potency [19] | Potency [9] | Potency [10] | outcome [11] | outcome [13] | Potency [16]

C[N+](C)(CCOc1ccccc1)Cc1cccs1
inactive: Potency [1] | Potency [3] | Potency [17] | Potency [20] | outcome [4] | outcome [5] | outcome [6] | Potency [7] | Potency [9] | Potency [10] | outcome [11] | outcome [14] | Potency [15] | Potency [16]
